An excerpt weighted towards active compounds, which were near 20% of everything screened.
CHX counter: Cycloheximide Counterscreen for Small Molecule Inhibitors of Shiga Toxin; cell reporter, cycloheximide protein synthesis inhibition counterscreen; max response, %; AID 2314, 2010; hit rate 12% among 300,000; in the data active = max response mostly above about 13%, no sharp cut-off; inactive = mostly below about 14%; note: read at 38.3 µM for the half of the compounds with a filed dose
Pf growth 96h: Primary qHTS for delayed death inhibitors of the malarial parasite plastid, 96 hour incubation. P. falciparum luciferase reporter growth, 96 h. Potency, µM (top dose mostly 28.7 µM), usual class: inhibitors. hit rate 6.9% among 320,000
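Luminescence readout: decreased luciferase signal marks inhibited growth of reporter-expressing P. falciparum in infected red cells (2% hematocrit, 0.05% parasitemia final), exposed to compound two generations (96 h, 37 C, 5% CO2).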
Pf growth 48h: Primary qHTS for delayed death inhibitors of the malarial parasite plastid, 48 hour incubation | hit rate 5.9% among 310,000 | AID 504832, 2011 | P. falciparum luciferase growth in erythrocytes, 48 h | Potency, µM (titrated, usually from 28.7 µM), usual class: inhibitors
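Luciferase-expressing parasites in RBCs, 2% Hct / 0.1% parasitemia final; RPMI 1640 + 0.5% Albumax; 37 C, 5% CO2, one generation; luminescence read-out, lower signal = inhibition.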
HCMV inh: qHTS Assay for inhibitors of the human cytomegalovirus (HCMV); HFF cells, HCMV-luciferase reporter, 72 h; stronger effect = lower value; activity change, negative = inhibition, % at 57.5 µM; hit rate 4.5% among 410,000; AID 1259415, 2018; in the data active = activity change below about -60%; inconclusive = no clear call, values can overlap the other calls; inactive = above about -39%
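Screen run at 2 compound doses on HFFs infected with reporter HCMV, MOI 1 PFU/cell. Luciferase activity from cell lysates at 72 h post infection gave inhibition relative to buffer-only and Salinomycin wells.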
Shiga inhibitor: A qHTS for Small Molecule Inhibitors of Shiga Toxin | Vero cells, Shiga toxin protein synthesis inhibition reporter | inhibition, % at 38.7 µM | hit rate 9.2% among 290,000 | AID 2315, 2010; in the data active = inhibition mostly above about 28%, no sharp cut-off; inactive = mostly below about 43%
Large screens that a line does not name were inactive. Unless noted, calls come from the whole dose curve; as a rule, active = well fitted inhibition curve with a large enough effect; inconclusive = small, poorly fitted or top-dose-only effect, or another doubt; inactive = no such curve, though single readings can be large or run the other way.

CN(Cc1nc(-c2cnccn2)no1)CC(O)c1ccccc1 (centres undefined)	Pf growth 96h inconclusive
CCCn1c(N)c(C(=O)CN(C)CC(=O)Nc2cccc(F)c2)c(=O)[nH]c1=O	Pf growth 96h inconclusive, Pf growth 48h inconclusive (no result: CHX counter, Shiga inhibitor)
Cc1ccc(N2C(=O)CN(Cc3cccs3)C2=S)cc1C	none
COC(=O)[C@@]1(Cc2ccc(OC)cc2)[C@H]2c3cc(C(=O)N4CCCC4)n(CCN4CCNC4=O)c3C[C@H]2CN1C(=O)c1ccccc1	Pf growth 96h 1.65µM, Pf growth 48h 1.85µM (no result: HCMV inh)
O=C(c1ccc(COc2ccc(Cl)cc2)o1)N1N=C(C(F)F)CC1(O)C(F)F (centres undefined)	HCMV inh -70.0
CC(C)Oc1ccc(CNC(=O)C2CCCN(S(=O)(=O)c3ccc4c(ccn4C)c3)C2)cc1 (centres undefined)	none (no result: CHX counter, Pf growth 96h, Pf growth 48h, Shiga inhibitor)
CCC(=NCCN1CCOCC1)c1c(O)n(-c2ccccc2C)c(=O)[nH]c1=O	none
Clc1ccc(COn2c(-c3ccccc3)nc3ccccc32)cc1	Pf growth 96h inconclusive, Pf growth 48h inconclusive
CCC(C)[C@H]1COCCS(=O)(=O)N1Cc1ccc(Cl)cc1Cl (some centres undefined)	Pf growth 96h inconclusive
CN(CC(=O)Nc1ccc(Cl)cc1)CC(=O)Nc1ccc(F)c(F)c1F	none
O=C1S/C(=C/c2ccc(N3CCOCC3)o2)C(=O)N1Cc1c(F)cccc1Cl	none (no result: Pf growth 96h)
COc1cc(OC)cc(-c2nnc3n2N=C(c2ccc(OC)cc2OC)CS3)c1	none (no result: Pf growth 96h, Pf growth 48h, HCMV inh)
O=c1ccc(N=Nc2ccccc2)ccc1O	CHX counter 23, Pf growth 96h 13µM, Pf growth 48h 10µM
O=C(Nc1ccccc1-c1ccccc1)c1cccc([N+](=O)[O-])c1	CHX counter 31, Pf growth 96h 9.3µM, Pf growth 48h inconclusive, Shiga inhibitor 122
Nc1nc2ccccc2n1/N=C/c1ccc2c(c1)OCO2	CHX counter 31.9, Shiga inhibitor 91.4
CC(=O)N1c2ccc(S(=O)(=O)N3CCC(C(=O)Nc4cccc(Cl)c4C)CC3)cc2CC1C (centres undefined)	none (no result: CHX counter, Pf growth 96h, Pf growth 48h, Shiga inhibitor)
C/C(=N\NC(=O)c1cc(C(C)C)[nH]n1)c1ccncc1	Shiga inhibitor 48.9
COCC1CCCCN1C(=O)c1cccc(OC2CCN(S(C)(=O)=O)CC2)c1 (centres undefined)	CHX counter 16, Pf growth 96h inconclusive
CN(CC(O)CN1CCOCC1)S(=O)(=O)O (centres undefined)	Pf growth 48h inconclusive
NC(=O)NC(=O)COC(=O)c1ccc2noc(-c3ccccc3)c2c1	none
O=C(c1ccco1)N1CCN(c2cc(C(F)(F)F)nc3ncnn23)CC1	Pf growth 96h 13µM
CCOc1ccc(C(O)C(CN2CCOCC2)c2ccccc2)cc1 (centres undefined)	Pf growth 96h 10µM, Pf growth 48h inconclusive, HCMV inh inconclusive
CC1CC(C)CN(C(=O)c2ccc(S(=O)(=O)N3CC(C)CC(C)C3)cc2)C1 (centres undefined)	HCMV inh -65.0
COc1ccccc1N(CC(=O)NCc1ccco1)C(=O)CCC(=O)Nc1ccccn1	Pf growth 48h inconclusive
O=C(COc1ccc2ccccc2c1)NCCNC(=O)COc1ccc2ccccc2c1	Pf growth 96h inconclusive (no result: Pf growth 48h)
CCOC(=O)c1c(-c2ccc(C)cc2)csc1NC(=O)c1cc(=O)c2ccc(C)cc2o1	none (no result: CHX counter, Pf growth 96h, Pf growth 48h, Shiga inhibitor)
Nc1c(C(=O)NCCc2ccccc2)nnn1Cc1ccccc1	CHX counter 30, Shiga inhibitor 43 (no result: Pf growth 96h)
COc1cccc(CN2CCC(C(=O)N3CCC(C)CC3)CC2)c1	none
COc1ccc2nc3sc(C(=O)NCc4cccs4)c(N)c3cc2c1	CHX counter 51, Shiga inhibitor 83
Cc1ccc(NC(=O)CN2CCN(C(=O)c3ccco3)CC2)cc1	none
CO/N=C(/C(=O)N[C@@H]1C(=O)N2C(C(=O)O)=C(CSc3nnnn3C)CS[C@H]12)c1csc(N)n1	none (no result: CHX counter, HCMV inh, Shiga inhibitor)
O=C(NCc1ccccn1)C1(C(F)(F)F)C/C(=C\CCO)CCCO1 (centres undefined)	none (no result: Pf growth 96h, Pf growth 48h)
Cc1ccc2c(c1)C(Cc1ccccc1F)C(=O)N2 (centres undefined)	none (no result: CHX counter, Pf growth 96h, Pf growth 48h, Shiga inhibitor)
COc1ccccc1NC(=O)CSc1nc(O)cc(=O)n1-c1ccccc1OC	Pf growth 48h 3.29µM (no result: Pf growth 96h)
COc1ccc(N=CC2=C(O)c3ccccc3C2=O)c(OC)c1	CHX counter 26.0, Pf growth 96h inconclusive
O=C(Nc1ccc(N2CCCC2)cc1)c1cc2ccccc2o1	CHX counter 47, Pf growth 96h inconclusive, Pf growth 48h inconclusive, Shiga inhibitor 65
CCCCN(C(=O)c1sc2nc3n(c(=O)c2c1C)CCC3)c1c(N)n(CC(C)C)c(=O)[nH]c1=O	none (no result: CHX counter, Shiga inhibitor)
COc1ccccc1NC(=O)NCC1(N(C)C)CCCCC1	none
O=C(Nc1nccs1)Oc1ccccc1	none
CCOC(=O)N1CCN(c2c(NCc3ccc(F)cc3)c(=O)c2=O)CC1	none
CC(C)CCNC(=O)c1onc(CSc2ccc(F)c(F)c2)c1C(=O)NCCC(C)C	Pf growth 96h 10µM, Pf growth 48h 12µM
O=C(Nc1cccc(Cl)c1)Nc1ccc2nc(-c3ccc(F)c(Cl)c3)nn2c1	none (no result: CHX counter, Pf growth 96h, Pf growth 48h, Shiga inhibitor)
Cc1cc(-c2csc(NC(=O)c3ccc(=O)n(C)n3)n2)c(C)n1CC1CCCO1 (centres undefined)	Pf growth 96h 7.4µM, Pf growth 48h inconclusive (no result: HCMV inh)
Cn1c(-c2sccc2OCc2ccccc2)n[nH]c1=S	Pf growth 96h inconclusive, Pf growth 48h 10µM
COc1ccc(CCn2c(=O)c3ccccc3n(CC(=O)Nc3cccc(C)c3)c2=O)cc1OC	none (no result: CHX counter, Pf growth 96h, Pf growth 48h, Shiga inhibitor)
CCn1c(SCc2cccc(F)c2)nc2c(c1=O)SCC2	Pf growth 48h inconclusive, HCMV inh -60
CCCCNC(=O)COC(=O)c1c2c(nc3ccccc13)CCC2	Pf growth 96h inconclusive, Pf growth 48h inconclusive
CCOc1ccc(-c2nc(CSCC(=O)NCc3ccc(Cl)cc3)c(C)o2)cc1	HCMV inh -66 (no result: CHX counter, Pf growth 96h, Pf growth 48h, Shiga inhibitor)
CC(=O)OC1(c2ccccc2)CCN(C)CC1(C)C (centres undefined)	HCMV inh -80.0
Cc1ccc(F)cc1CNC(=O)C1CCC(=O)N(CCc2ccccc2)C1 (centres undefined)	none
O=C(COc1ccc(C(=O)O)cc1)Nc1cccc(C(F)(F)F)c1	Pf growth 96h inconclusive
CCCCC[C@H](O)/C=C/[C@H]1CCC(=O)[C@@H]1CCCCCCC(=O)N1CCCCC1CO (some centres undefined)	Pf growth 96h inconclusive, Pf growth 48h 9.3µM, HCMV inh -74
CCNC(=O)C1(C)CCCN(C(=O)c2nc(C)oc2C)C1 (centres undefined)	none (no result: CHX counter, Pf growth 96h, Pf growth 48h, Shiga inhibitor)
COc1ccc(CCNc2cc(C)nc3c(-c4ccccc4)cnn23)cc1OC	CHX counter 48, HCMV inh -68, Shiga inhibitor active
O=c1ccn(-c2cccc(C(F)(F)F)c2)nc1-c1ccn(-c2cccc(Cl)c2)n1	Pf growth 96h inconclusive, Pf growth 48h inconclusive, HCMV inh inconclusive
CCN(CC)S(=O)(=O)c1ccc(-c2nnc(SCC(=O)N3CCOCC3)o2)cc1	Pf growth 96h 8.3µM, Pf growth 48h inconclusive
Cn1c(SCc2ccccc2F)nc2cccnc21	CHX counter 28, Shiga inhibitor 117
CCOC(=O)N1CCN(c2c(NCc3cccs3)c(=O)c2=O)CC1	Pf growth 96h 12µM (no result: Pf growth 48h)
CCc1nn(CCCC(=O)N2CCN(c3cccc(OC)c3)CC2)c(=O)c2cc3occc3n12	none (no result: CHX counter, Pf growth 96h, Pf growth 48h, Shiga inhibitor)

Screening data from PubChem.
